RBX1-CUL1 inh: inhibitors of human ROC1-CUL1 ubiquitin ligase activity | inhibition, % at 10 µM | 140,000 compounds, 0.6% hits | in vitro K48 di-Ub FRET, acceptor:donor ratio, 45 min | P62877+Q13616; in the data active = inhibition above about 25%
Target sequence (P62877 whole entry, looked up): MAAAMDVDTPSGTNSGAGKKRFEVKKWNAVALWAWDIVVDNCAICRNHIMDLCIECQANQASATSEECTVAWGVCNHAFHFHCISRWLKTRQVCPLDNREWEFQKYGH
Target sequence (Q13616 whole entry, looked up): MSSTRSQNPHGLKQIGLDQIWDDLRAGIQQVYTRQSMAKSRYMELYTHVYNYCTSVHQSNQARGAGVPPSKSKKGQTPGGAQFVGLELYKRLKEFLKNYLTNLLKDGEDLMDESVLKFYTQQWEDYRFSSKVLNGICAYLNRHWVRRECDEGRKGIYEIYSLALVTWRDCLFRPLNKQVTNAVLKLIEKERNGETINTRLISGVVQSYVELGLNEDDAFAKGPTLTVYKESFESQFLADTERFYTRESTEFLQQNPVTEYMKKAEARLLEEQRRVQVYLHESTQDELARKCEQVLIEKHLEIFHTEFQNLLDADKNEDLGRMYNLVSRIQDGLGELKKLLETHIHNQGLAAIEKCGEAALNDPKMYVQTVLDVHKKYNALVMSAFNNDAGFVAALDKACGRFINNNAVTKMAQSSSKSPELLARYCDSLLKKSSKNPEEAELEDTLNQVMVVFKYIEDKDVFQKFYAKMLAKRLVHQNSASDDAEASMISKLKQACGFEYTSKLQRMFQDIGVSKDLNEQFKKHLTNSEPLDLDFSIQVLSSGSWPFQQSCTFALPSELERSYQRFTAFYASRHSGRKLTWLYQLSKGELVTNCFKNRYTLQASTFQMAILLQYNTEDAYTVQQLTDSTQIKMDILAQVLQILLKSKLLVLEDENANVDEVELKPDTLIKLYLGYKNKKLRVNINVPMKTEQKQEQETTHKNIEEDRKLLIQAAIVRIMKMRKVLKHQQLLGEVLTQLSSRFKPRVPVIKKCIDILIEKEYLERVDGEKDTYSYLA
Numbers without * were called inactive. Shown is part of a subset that was picked to be rich in hits.

SMILES | RBX1-CUL1 inh
O=C(O)c1ccc(NC(=O)c2ccccc2C(=O)O)cc1O | -3.1
CCn1ccc(C(=O)Nc2ccncc2)n1 | 0.9
O=C1C(=O)N(c2nnc(SCc3ccc(F)cc3)s2)C(c2cccc(Oc3ccccc3)c2)C1C(=O)c1cc2ccccc2o1 (centres undefined) | 40.5*
COC1CCN(Cc2c(C(=O)N(C)CCc3ccccc3)nc3c(C)cccn23)CC1 | -9.2
Clc1cc(/C=C/c2ccsc2Br)c(Cl)s1 | 4.0
COc1c(C)cc(NS(=O)(=O)c2ccc(SC)cc2)cc1C | -10.3
COc1c(Cl)cc2c(c1Cl)NC(=O)C(Cl)(Cl)C2=O | 45.5*
O=C(Cc1c(Cl)cccc1Cl)NCC1CCCO1 (centres undefined) | -1.8
C=CCN(CC=C)S(=O)(=O)c1ccc2ccccc2c1 | 3.1
CC(=O)NC(=S)NNC(=O)c1ccccc1OCc1ccccc1 | -14.1
CCC(C)CC(=O)NCc1nc(-c2ccccc2NC(=O)Cc2ccccc2)oc1C (centres undefined) | -6.2
N#C/C(=C\c1ccc(Cl)s1)C(N)=O | 2.9
COc1cc(CNc2ccc(N3CCCC3)cc2)cc(Cl)c1OCc1ccc(F)cc1 | -12.1
CCOC(=O)c1ccc(NC(=O)CN2C(=O)S/C(=C/C(C)=C/c3ccccc3)C2=O)cc1 | 6.6
CCOC(=O)Cn1cc(/C=C2\C(=O)NC(=O)N(Cc3ccccc3)C2=O)c2ccccc21 | 1.4
CCOC(=O)c1ccc(N=C2S/C(=C/c3ccccc3)C(=O)N2CC)cc1 | 9.5
CCc1cccc(C)c1NC(=O)CN(C)S(=O)(=O)c1ccc(C)cc1 | 9.6
CCOC(=O)c1cc(-c2ccc(/C=C(\C#N)c3nc4ccc(C)cc4[nH]3)o2)ccc1Cl | -4.1
CCN=C1CC=C(Br)C=C(C(=O)/C=C/c2c(Cl)cccc2Cl)C1=O | 89.5*
CC(C)=CC(=O)/C=C(/C)c1cccs1 | -5.4
CS(=O)(=O)N(Cc1ccc(F)cc1)c1ccccc1F | -5.0
O=C1NN(c2ccc(F)c(Cl)c2)C(=O)/C1=C\c1cccc(OC(=O)c2cccs2)c1 | 97.1*
Cc1ccccc1/C=C/C(=O)C1C=C(Br)C=CC(=O)C1=O (centres undefined) | -1.5
COC(=O)COc1ccccc1/C=C1\C(=O)NC(=O)N(c2ccc(C34CC5CC(CC(C5)C3)C4)cc2)C1=O | 41.5*
CCOc1ccc(NC(=O)c2c(C)noc2C)cc1 | -3.0
SMILES | RBX1-CUL1 inh
CCN=C1CC=C(Br)C=C(C(=O)/C=C/c2ccc(OC)cc2)C1=O | 16.4
CC(=O)Nc1ccc(-n2c(C)ccc2C)cc1 | 2.2
C=CCc1cc(/C=C2\C(=O)NC(=O)N(c3ccc(Br)c(C)c3)C2=O)cc(OCC)c1O | 1.8
Nc1c(C(=O)Nc2cccc(Cl)c2Cl)sc2nc(-c3cccs3)ccc12 | 1.5
CC(C)Oc1c(-c2ccco2)c(=O)c1=O | 68.5*
Cc1ccc(S(=O)(=O)/C=C/CO)cc1 | -3.5
CCN=C1CC=C(Br)C=C(C(=O)/C=C/c2ccc(Br)cc2)C1=O | 93.5*
O=C1OC(c2ccccc2)=N/C1=C/c1cccc(OC(=O)c2cccs2)c1 | -1.8
CCCN(CCC)C(=O)c1cc(-c2ccccn2)nc2ccccc12 | -12.7
O=C(c1cccs1)c1coc2c(Cl)c(Cl)c(O)cc12 | -0.8
C=CCn1nnc(NC(=O)Cc2ccc(Cl)cc2)n1 | 3.3
Cc1ccc(-c2cnnc(N3CCCC3c3nccs3)n2)o1 (centres undefined) | 1.3
CCCCSc1nnc2c(n1)OC(c1ccc(C)cc1)Nc1ccccc1-2 (centres undefined) | 4.9
O=C(Nc1ccc(N2CCCC2)c(Cl)c1)c1cccc2ccccc12 | 2.1
O=C(O)c1cc(N2C(=O)/C(=C\c3ccc(-c4ccc(Br)cc4)o3)C=C2c2ccccc2)ccc1O | 97.1*
COc1cccc(/C=C2\CCC(=C3SCCS3)C2=O)c1 | -6.7
CCN1CCN(C2(C(=O)NCc3csc(C)n3)Cc3ccccc3C2)CC1 | -4.2
COc1cc(/C=C2/C(=O)NN(c3ccccc3)C2=O)ccc1OCC(=O)Nc1cccc(C)c1 | -1.8
COCc1nc2cc(NC(=O)Cc3ccccc3)cc(C(=O)NC(C)Cc3cccnc3)c2n1C (centres undefined) | 0.9
Nc1ccnc2ncccc12 | 9.1
Cc1ccc(N2C(=O)/C(=C\c3ccc(-c4ccc(Cl)c(C(=O)O)c4)o3)C(=O)NC2=S)cc1 | 63.4*
Cc1cccc2c(C(=O)N(C)C)cc(-c3cnn(Cc4ccccc4)c3)nc12 | 0.7
COc1cc(C2C(C(=O)c3cc4ccccc4o3)C(=O)C(=O)N2c2nnc(C)s2)ccc1OCc1ccccc1 (centres undefined) | 64.6*
c1ccc(-c2cc3c4ccccc4ccc3c3ccccc23)cc1 | 7.0
CC1CN(C(=O)/C=C/c2ccc(F)cc2)C(C)CN1C(=O)/C=C/c1ccc(F)cc1 (centres undefined) | -2.1
SMILES | RBX1-CUL1 inh
CC1(C)CC(=O)C(C2(O)C(=O)c3ccccc3C2=O)C(=O)C1 | -15.4
COc1cc(/C=C2/C(=O)NN(c3ccc(C)c(C)c3)C2=O)ccc1OCC(=O)N1CCOCC1 | 0.1
CSc1cccc(NC(=O)COc2ccc(S(=O)(=O)NCC(C)C)cc2Cl)c1 | -0.1
O=C1CSC2(C(=O)Nc3ccccc32)N1c1ccc(Br)cc1 (centres undefined) | 0.4
Cc1ccc(OCC(=O)Nc2ccc(Cc3ccc(NC(=O)COc4ccc(C)c(C)c4)c(O)c3)cc2O)cc1C | 0.1
CC1=NN(c2ccc(F)cc2)C(=O)C1C=Nc1cccc2ccccc12 (centres undefined) | -8.2
CCOC(=O)C1C(=O)CC(=O)C(C(=O)OCC)C1c1ccco1 (centres undefined) | 4.7
Cc1ccc(C(O)C#CC23CC4CC(CC(C4)C2)C3)o1 (centres undefined) | 99.2*
CCCN(CCC)c1ccc(/C=C2/N=C(c3ccccc3)OC2=O)cc1 | 41.9*
Cc1cc(/C=C2/SC(=O)N(C(C)C)C2=O)c(C)n1-c1ccccn1 | -5.4
Cc1c(CC(=O)NCC(C)C)c2c(n1Cc1ccccc1)CCCC2=O | -3.9
COc1cc(/C=C2\C(=O)NN(c3ccc(C)cc3)C2=O)cc([N+](=O)[O-])c1O | 5.9
Cc1nnc(N2C(=O)C(=O)C(C(=O)c3cc4ccccc4o3)C2c2cccc(Oc3ccccc3)c2)s1 (centres undefined) | 34.8*
CC(C)C(C(=O)O)N1C(=O)/C(=C/c2ccc(F)cc2)SC1=S (centres undefined) | 15.0
O=C1N(Cc2cccc(F)c2F)CCCC1(O)CNCC1CCCCC1 (centres undefined) | 11.2
O=C(c1cnccn1)N1CCC2(CCCN(Cc3cccc(F)c3F)C2)C1 (centres undefined) | 5.7
C=CCn1c(=O)c2c(nc3n2C(C)C(C)=NN3C)n(C)c1=O (centres undefined) | 1.7
CCOC(=O)c1c(C)sc(-c2c(-c3ccc4c(c3)OCCO4)[nH]c3c2c(=O)[nH]c(=O)n3C)c1O | 30.5*
CN(C(=O)CCc1ccco1)C1CCCN(CCc2ccccc2)C1 (centres undefined) | 7.2
COc1ccc(/C=C(/S)C(=O)O)cc1 | 89.3*
Cc1ccc2nc(/C(C#N)=C/c3ccccc3Cl)[nH]c2c1 | -1.3
C=CCn1c(SCC(=O)Nc2cc(Cl)ccc2OC)nc2sc3c(c2c1=O)CCCC3 | 8.6

From PubChem BioAssay
